Shown are actives, neighbours in structure and some others; about 12% of the full set was active somewhere.
CHX counter = Cycloheximide Counterscreen for Small Molecule Inhibitors of Shiga Toxin; 300,000 tested, 12% active; cell reporter, cycloheximide protein synthesis inhibition counterscreen; max response, %; in the data active = max response mostly above about 13%, no sharp cut-off; inactive = mostly below about 14%; note: read at 38.3 µM for the half of the compounds with a filed dose; 0% is about no effect
Shiga inhibitor = A qHTS for Small Molecule Inhibitors of Shiga Toxin | Vero cells, Shiga toxin protein synthesis inhibition reporter | inhibition, % at 38.7 µM | 290,000 tested, 9.2% active | AID 2315, 2010; in the data active = inhibition mostly above about 28%, no sharp cut-off; inactive = mostly below about 43%; note: 0% is about no effect
FMDV inh = High Throughput Screening for Foot and Mouth Disease Virus Antivirals | FMDV antiviral cell-based qHTS | Potency, µM (top dose mostly 57.9 µM), without a hit: at the highest dose activity change, negative = inhibition, usual class: inhibitors | 410,000 tested, 1.2% active | AID 1159524, 2015; calls by dose curve; tested in HEK293T cells; note: read-out not given here; potency is the fitted concentration of half-maximal effect; % is set by controls: 0 for no effect and ±100 for the full control effect; nearly all actives have a fitted effect of over 45% in size
Sm TGR inh = qHTS Assay for the Inhibitors of Schistosoma Mansoni Peroxiredoxins | Schistosoma mansoni thioredoxin glutathione reductase (TGR), Q962Y6 | purified TGR, DTNB reduction, TNB absorbance 405 nm | Potency, µM (highest dose often 114 µM), for inactives: at the highest dose activity change, negative = inhibition, usual class: inhibitors | 360,000 tested, 3% active | AID 485364, 2010; active = well fitted inhibition curve with a large enough effect; inconclusive = small, poorly fitted or top-dose-only effect; inactive = no such curve, though single readings can be large or run the other way; note: potency is the fitted concentration of half-maximal effect; % is set by controls: 0 for no effect and ±100 for the full control effect; nearly all actives have a fitted effect of over 60% in size
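First, TGR (20 nM dispensed) and NADPH were mixed with compound. Second, a 15 min room-temperature incubation followed. Third, further NADPH and then DTNB were added to start the reaction. Finally, TNB absorbance was monitored kinetically.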
* = called active by the depositor; ? = inconclusive; · = no result shown; + = active, no number; ! = repeats disagree; [ ] = remark or other dose.

SMILES	CHX counter	Shiga inhibitor	FMDV inh	Sm TGR inh
CCCN1C(=O)CN(C2CCCCCC2)C(=O)C1c1ccc(OCC)c(OC)c1 (stereo not given)	·	·	-9%	-24%
Cc1ccsc1CN(C(=O)c1ccc(OCC(C)C)cc1)C1CCS(=O)(=O)C1 (stereo not given)	·	·	-11%	1%
Cc1ccc(NC(=O)CSc2nc3ccc(NC(=O)CCc4ccccc4)cc3s2)cc1	·	·	-13%	2%
O=C(O)[C@H]1O[C@@H](Oc2ccc3ccc(=O)oc3c2)[C@H](O)[C@@H](O)[C@@H]1O	-4	-1	·	·
Cc1occc1C(=O)NCc1cccc(CNC(=O)c2ccoc2C)c1	-1	14	22%	40µM*
CCCCCCCCn1c2c(c(=N)c3ccccc31)CCC2	1	23	2.5µM*	9%
N#Cc1ccsc1NC(=O)CCc1ccccc1	32*	68*	67%	-29%
Cc1ccnc(NC(=O)COc2ccccc2[N+](=O)[O-])c1	40*	140*	·	-1%
COc1ccc(CCN(C)C(=O)COc2ccc(C(=O)c3ccccc3)cc2)cc1OC	·	·	-21%	1%
Cc1cccc2c1-c1sc(C(=O)N3CCN(c4ccccc4)CC3)cc1CO2	·	·	-11%	5%
O=C(Cc1ccccc1[N+](=O)[O-])NCCC1=CCCCC1	26*	61*	81%	·
O=C(CSc1nc2ccccc2s1)N/N=C/c1cc([N+](=O)[O-])ccc1O	17*	40*	0%	11%
Cc1cc(C)n(CCCNC(=O)c2cc(COc3ccc(C)c(C)c3)on2)n1	4	-24	-12%	-1%
O=C(N/N=C/c1ccc([N+](=O)[O-])o1)c1ccccc1NS(=O)(=O)c1cccs1	-3	1	?	28µM*
CCCn1c(/N=C/c2c[nH]c3ccccc23)nc2ccccc21	42*	12	·	9%
COc1cccc(-c2nn3c(=O)cc(CN4CCN(C(=O)COc5ccccc5C)CC4)nc3s2)c1	·	·	3.5µM*	-1%
O=C(NNC(=S)NC(=O)c1cccc([N+](=O)[O-])c1)c1ccc(O)cc1	32*	53*	-10%	-16%
CC1CCc2sc(C(=O)NN=C3CCCC3)cc2C1 (stereo not given)	·	·	59%	·
Cc1nnc(C)n1/N=C/c1cc2ccccc2nc1Cl	3	15	3%	7%
Cc1ccc(-n2nc(C(=O)Nc3ccc(F)cc3Cl)c(=O)n(C)c2=O)cc1	·	·	-17%	3%
O=C(c1cc[n+]([O-])cc1)N1CCc2c([nH]c3ccccc23)C1c1ccccc1Cl (stereo not given)	1	-12	-10%	-12%
C[C@H]1C(=O)N(S(=O)(=O)c2ccccc2[N+](=O)[O-])[C@H]1c1ccc(-c2ccccc2)cc1	6	10	·	·
Cc1cc(C)cc(-n2c(SCC(=O)Nc3nnc(C)s3)nc3c([nH]c4ccccc43)c2=O)c1	·	·	-15%	8%
CCc1cc(C=NC2CCCCC2)c(O)s1	66*	119*	10%	-16%
Cc1cc2c(c(-c3cnccn3)c1)OC(CNC(=O)c1cc(Cl)ccc1F)C2 (stereo not given)	·	·	-8%	·
SMILES	CHX counter	Shiga inhibitor	FMDV inh	Sm TGR inh
COc1ccccc1CNc1cc(CSc2ccc(Cl)cc2)nc(C)n1	7	-11	40µM*	-13%
COc1ccc(N2CCN(c3ncnc4c3[nH]c3ccccc34)CC2)cc1	-1	-16	4µM*	1%
Cc1occc1C(=O)Nc1sccc1C(N)=O	38*	35	10%	-18%
Clc1cccc(Cl)c1-c1noc(-c2ccno2)n1	4	-12	-10%	-7%
COc1ccc(C(CNC(=O)c2oc3ccc(C)cc3c2C)N2CCOCC2)cc1 (stereo not given)	·	·	-24%	-2%
COc1ccc(NC(=O)CSc2nccn2C)c([N+](=O)[O-])c1	23*	60*	35%	0%
Cc1ccc(CNc2ccc(N3CCOCC3)cc2)cc1	21*	52*	1%	-2%
CSCC[C@H](NC(=O)[C@H](CCC(N)=O)NC(=O)[C@H](CCCCN)NC(=O)[C@H](CCCNC(=N)N)NC(=O)[C@H](Cc1ccc(O)cc1)NC(=O)[C@H](CCCNC(=N)N)NC(=O)[C@H](CO)NC(=O)[C@H](Cc1ccc(O)cc1)NC(=O)[C@H](CO)NC(=O)[C@H](CC(=O)O)NC(=O)[C@@H](NC(=O)[C@@H](N)Cc1ccccc1)[C@@H](C)O)C(=O)N[C@@H](C)C(=O)N[C@H](C(=O)N[C@@H](CCCCN)C(=O)N[C@@H](CCCCN)C(=O)N[C@@H](Cc1ccc(O)cc1)C(=O)N[C@@H](CC(C)C)C(=O)N[C@@H](C)C(=O)N[C@@H](C)C(=O)N[C@H](C(=O)N[C@@H](CC(C)C)C(=O)NCC(=O)N[C@@H](CCCCN)C(=O)N[C@@H](CCCNC(=N)N)C(=O)N[C@@H](Cc1ccc(O)cc1)C(=O)N[C@@H](CCCCN)C(=O)N[C@@H](CCC(N)=O)C(=O)N[C@@H](CCCNC(=N)N)C(=O)N[C@H](C(=O)N[C@@H](CCCCN)C(=O)N[C@@H](CC(N)=O)C(=O)N[C@@H](CCCCN)C(N)=O)C(C)C)C(C)C)C(C)C	-9	-11	·	·
Cc1cc(N2CCN(C(=O)c3ccco3)CC2)n2nc(-c3cccc(Cl)c3)cc2n1	-3	46	?	-33%
O=C(C(c1ccccc1)c1ccccc1)N1CCCc2ccccc21	30*	119*	-7%	-23%
COc1cc(/C=N\Nc2nc3ccccc3o2)cc(OC)c1OC	40*	110*	·	-7%
CC(C)(C)CC(C)(C)NC(=O)c1ccc2snnc2c1	-1	-14	-26%	0%
Cc1cc(-c2nc3ncccc3o2)ccc1NC(=O)c1ccc(Cl)cc1	·	·	-18%	89µM*
O=C(CSc1ncc2c(n1)-c1ccccc1N(Cc1ccc(F)cc1)S2(=O)=O)NCCc1ccccc1	·	·	0%	2%
COc1ccc(/C=N/n2cncn2)cc1Cn1cc([N+](=O)[O-])cn1	-3	21	9%	13%
COc1ccc(-n2[nH]c3c4c(ncc3c2=O)CCCCC4)cc1	-3	14	-15%	·
C/C=C(\C)C(=O)N[C@@H](c1ccccc1)[C@@H](O)C(=O)O[C@H]1C[C@@]2(O)[C@@H](OC(=O)c3ccccc3)C3[C@](C)(C(=O)[C@H](OC(C)=O)C(=C1C)C2(C)C)[C@@H](O)C[C@H]1OC[C@@]31OC(C)=O (stereo not given in full)	-3	-5	-16%	4%
CCn1cc(C(=O)Nc2ccc(C)c([N+](=O)[O-])c2)cn1	10	+	37%	-6%
COc1ccccc1OCc1ccc(C(=O)Nc2ccc(Cl)cn2)o1	12*	30	-13%	0%
Clc1ccc(Oc2ccccc2)c2ncccc12	-4	-4	-3%	0%
O=[N+]([O-])c1cc(/C=N\Nc2ccccn2)ccc1Cl	11	14	0%	-6%
CC(NC(=O)c1ccc(CS(=O)(=O)Cc2ccccc2F)o1)c1ccc2c(c1)OCCO2 (stereo not given)	-4	2	-19%	35µM*
Cc1cc(C=C2C(=O)CCCC2=O)c(C)n1-c1ccccc1	16*	10	-24%	?
CCN(CC)c1ccc(NC(=O)Nc2cccc3ccccc23)cc1	15*	30	56%	?
Cn1cccc1C(=O)NCc1ccc(Cl)cc1	11	-5	-5%	-15%
SMILES	CHX counter	Shiga inhibitor	FMDV inh	Sm TGR inh
COc1cccc(CNC(=O)Cn2nc3c(cc2=O)CCCC3)c1OC	·	·	8%	7%
O=C(Nc1ccc(Oc2ccccc2)cc1)C1CCN(S(=O)(=O)c2ccccc2)CC1	·	·	?	1%
COc1ccc(C(CC(=O)Nc2ccc(C)cn2)N2Cc3ccccc3C2=O)cc1OC (stereo not given)	·	·	0%	4%
CC(C)c1cc(NC(=O)CCl)on1	-1	10	?	13µM*
O=C(NNC(=O)c1cccs1)c1cccc(F)c1	-3	-3	?	-8%
O=C(NN=C1CCCC1)c1sc2ccccc2c1Cl	38*	43*	33%	3%
COc1cccc(C(=O)n2nc(-c3ccco3)nc2NCc2cccs2)c1	·	·	30%	-26%
COCCCNC(=O)c1c(NC(=O)Cc2coc3c(C)c(C)ccc23)sc2c1CCCC2	·	·	-5%	-1%
Cc1cnc(NC(=O)COc2ccccc2Cl)s1	11	-15	10µM*	-25%
CC/C(Cc1ccccc1)=N\NC(=O)c1cc([N+](=O)[O-])cc([N+](=O)[O-])c1	2	-4	-4%	0%
